40 compounds from PubChem BioAssay (Tox21) can be followed below.

Molecules are shown by their SMILES. A number with no mark means an inactive call. The source made the active and inactive calls. Calls come from the whole dose curve.
% is set by controls: 0 for no effect and ±100 for the full control effect; potency is the fitted concentration of half-maximal effect.

In the experiment the target is Gonadotropin-releasing hormone receptor (Homo sapiens) (UniProt P30968). Description: Human gonadotropin-releasing hormone receptor (GnRHR) small molecule agonists, calcium flux assay in GnRHR-HEK293 cells (AID 1920063). Note: nearly all actives have a fitted effect of over 35% in size. The following applies: calcium flux fluorescence, agonist mode; series mostly up to 57.6 µM; activity change: at the top concentration. An excerpt: National Center for Advancing Translational Sciences [NCATS]
Gonadotropin-releasing hormone receptor (Homo sapiens), sequence (P30968 whole entry, looked up): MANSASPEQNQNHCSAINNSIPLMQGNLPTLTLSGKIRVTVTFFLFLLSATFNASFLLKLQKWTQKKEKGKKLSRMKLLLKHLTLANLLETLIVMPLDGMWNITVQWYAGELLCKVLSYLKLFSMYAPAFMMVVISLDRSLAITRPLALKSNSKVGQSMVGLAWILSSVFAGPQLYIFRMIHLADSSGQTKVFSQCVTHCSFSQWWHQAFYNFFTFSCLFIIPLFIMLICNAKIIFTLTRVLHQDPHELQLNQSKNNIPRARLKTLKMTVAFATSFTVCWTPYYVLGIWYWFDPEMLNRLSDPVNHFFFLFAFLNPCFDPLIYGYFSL
Division of Preclinical Innovation [DPI]
U.S. Environmental Protection Agency [EPA]
National Institutes of Environmental Health Sciences [NIEHS]
National Toxicology Program [NTP]
U.S. Food and Drug Administration [FDA]
Gonadotropin-releasing hormone receptor (GnRHR) is a G-protein-coupled receptor (GPCR) and acts (through phospholipase C) to increase intracellular inositol trisphosphate and then release intracellular calcium stores. Cell-based GnRHR-Hek293 calcium influx assay is using HEK293 cells that have been genetically engineered to express the human GnRHR, which activity can be measured by calcium signaling. A compound/drug can activate (agonist) GnRHR that can be monitored by levels of intracellular calcium.
GnRHR-HEK293 cells developed by Codex Corp contain human GnRHR reporter gene, which was stably integrated into HEK 293 cells. The compound activation can be detected by fluorescence intensity via calcium flux assay. This cell line has been used to screen the Tox21 10K compound library to identify GnRHR agonists.
GnRHR-Hek293 cells were dispensed at 1500cells/4uL/well in 1536-well black wall/clear bottom plates using a multidrop dispenser. After the assay plates were incubated at a 37 C/5% CO2 incubator for 18 hours, 4 uL of Calcium Dye Solution was added to each well. The plates were incubated at 37 C for 1 hour. For agonist mode, 23 nL of compounds dissolved in DMSO, positive controls or DMSO only was transferred to the assay plate by a pin tool station. The fluorescence intensity in the plates was measured using FDSS 7000EX kinetic plate reader with a filter set of Ex/Em=480/540 for 3 min at 1 sec intervals. Each test compound was measured at 15 concentrations and in triplicates.
(In general: Calcium flux is commonly read through the fluorescence of an indicator in the cells.)
With `Cc1ccccc1N=Nc1ccc(N=Nc2c(O)ccc3ccccc23)c(C)c1`, the “activity change” value is -0.318% [at 26.4 µM, hits give high values].
As to `O=S(=O)(O)c1ccc(Nc2nc(Nc3ccc(/C=C/c4ccc(Nc5nc(Nc6ccc(S(=O)(=O)O)cc6)nc(N(CCO)CCO)n5)cc4S(=O)(=O)O)c(S(=O)(=O)O)c3)nc(N(CCO)CCO)n2)cc1`, the “activity change” value was -1.21% [at 26.4 µM, hits give high values].
With `CC[C@H]1OC(=O)[C@H](C)[C@@H](O[C@H]2C[C@@](C)(OC)[C@@H](O)[C@H](C)O2)[C@H](C)[C@@H](O[C@@H]2O[C@H](C)C[C@H](N(C)C)[C@H]2O)[C@](C)(O)C[C@@H](C)CN(C)[C@H](C)[C@@H](O)[C@]1(C)O`, the “activity change” value was 1.67% [at 26.4 µM, hits give high values].
On the same count and under the same terms, for `CC(S)C(C)S` (stereo not given) the value was -1.08%; for `CC(C)OC(=O)OCOP(=O)(CO[C@H](C)Cn1cnc2c(N)ncnc21)OCOC(=O)OC(C)C`, 0.639% [at 26.4 µM, hits give high values].
As for `O=[N+]([O-])c1ccc(O/N=C/c2cc(Br)c(O)c(Br)c2)c([N+](=O)[O-])c1`, the “activity change” value is 1.18%.
On the same count and under the same terms, for `NNC(=O)CCCCC(=O)NN` the value was 1.86%; for `CCC(C)N` (stereo not given), 1.47%.
`CN(C)CCCN1c2ccccc2CCc2ccc(Cl)cc21`: the Potency entry is “inactive”.
Take `COc1cc2ncnc(Nc3cccc(Cl)c3)c2cc1OC`: the activity change is -1.73% [at 11.8 µM, hits give high values].
Same read-out and setting: the value for `CO/N=C1\CN(c2nc3c(cc2F)c(=O)c(C(=O)O)cn3C2CC2)CC1CN` (stereo not given) was 1.48% [at 26.4 µM, hits give high values].
On the same count and under the same terms, for `NC(Cc1ccc(F)cc1)C(=O)O` (stereo not given) the value was -0.388% [at 5.22 µM, hits give high values]; for `Cc1ccc(N)cc1O`, 2.34%.
Still for that read-out and setting: the value for `CCC(Cl)CCC(Cl)C(Cl)CC(Cl)C(Cl)C(Cl)CCl` (stereo not given) was 1.42%; that for `CCOC(C)OCC` was 1.17%.
Turning to `CC(Oc1c(Cl)cccc1Cl)C1=NCCN1` (stereo not given), the “activity change” value was 3.42% [at 26.4 µM, hits give high values].
On the same count and under the same terms, the value for `NS(=O)(=O)c1ccc(C(=O)O)cc1` was -0.497% [at 26.4 µM, hits give high values]; that for `CCN(Cc1cccc(S(=O)(=O)O)c1)c1ccc(C(=C2C=CC(=[N+](CC)Cc3cccc(S(=O)(=O)O)c3)C=C2)c2ccccc2S(=O)(=O)[O-])cc1` was -0.19% [at 26.4 µM, hits give high values].
Still for that read-out and setting: for `Cc1ccccn1` the value was 0.478%; for `C=CC(=O)OCCOc1ccccc1`, -0.423%.
For the compound `Cc1cc(O)c2c(O)c3c(O)cccc3cc2c1`, the “activity change” value was -0.267% [at 26.4 µM, hits give high values].
Same read-out and setting: for `Nc1c(I)cc(I)c(C(=O)N(CCC(=O)O)c2ccccc2)c1I` the value was 0.658% [at 26.4 µM, hits give high values]; for `CCCCCCCCCCCC(=O)[O][Sn]([CH2]CCC)([CH2]CCC)[O]C(=O)CCCCCCCCCCC`, -0.0743% [at 26.4 µM, hits give high values].
Turning to `CCCCCC(C)OC(=O)COc1ccc(Cl)c2cccnc12` (stereo not given), the “activity change” value was 2.46%.
On the same count and under the same terms, for `CC1=CC(=C(c2ccc(N)cc2)c2ccc(N)cc2)C=CC1=N` the value was -1.28% [at 5.22 µM, hits give high values]; for `c1ccc(-c2ccccc2-c2ccccc2)cc1`, 0.0771%; for `C=C[C@](C)(O)CC[C@@H]1[C@@]2(C)CCCC(C)(C)[C@@H]2CC[C@@]1(C)O`, 1.3%.
For the compound `S=C([S-])NCCNC(=S)[S-].[Mn+2]`, the “activity change” value is 2.84%.
`CC(=O)N[C@@H](CCC(=O)O)C(=O)O`: the “activity change” value was -0.851% [at 26.4 µM, hits give high values].
For the compound `C#C[C@]1(O)CC[C@H]2[C@@H]3[C@H](C)CC4=C(CCC(=O)C4)[C@H]3CC[C@@]21C`, the “activity change” value is 9.01% [at 26.4 µM, hits give high values].
As for `CC(C)O`, the “activity change” value is 0.265%.
Same read-out and setting: for `C[C@]12CCC(=O)C=C1CC[C@H]1[C@@H]3CC[C@](O)(C(=O)CO)[C@@]3(C)C[C@H](O)[C@@]12F` the value was 0.37% [at 26.4 µM, hits give high values].
For the compound `CCCC(=O)OC/C=C(\C)CCC=C(C)C`, the “activity change” value is -0.408%.
Consider `Oc1ccc(Cl)cc1C1CCCC1`, for which the “activity change” value is 3.84%.
For `O=[N+]([O-])c1cc(C2CCCCC2)c(O)c([N+](=O)[O-])c1`, the Potency is 38.8 µM (active).
Consider `Clc1cccc(Cl)n1`, for which the “activity change” value was -0.595%.
For the compound `CN1C(=O)c2ccccc2C1=O`, the “activity change” value was 3.03%.
Regarding `Oc1ccc(Cc2ccccc2)cc1`, the “activity change” value was 13.6%.
In the case of `CC1(C)SC(C)(C)SC(C)(C)S1`, the “activity change” value is 0.342%.
As to `O=C(O)c1ccc(-n2nc(-c3ccccc3O)nc2-c2ccccc2O)cc1`, the “activity change” value is -0.241% [at 26.4 µM, hits give high values].
